In all, about 63,000 compounds went through this assay and about 75 (0.1%) were called active. Rule as the data show it: active = inhibition above about 21%; inactive = the rest. Shown is part of a subset that was picked to be rich in actives.

In the test the target is Cathepsin B (Homo sapiens) (UniProt P07858). Kind of test: human cathepsin B inhibitors, primary screen, biochemical, fluorogenic substrate (AID 453).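 Also: 0% = enzyme with no compound and 100% = no enzyme blank.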 The settings on record: purified cathepsin B, fluorescence, active compounds read high,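 tested at 10 µM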.
For the compound `CCCOc1ccc(/C(O)=C2/C(=O)C(=O)N(CCN(C)C)C2c2ccc(OC)c(OC)c2)cc1` (stereo not drawn), the inhibition was 0.77% (inactive).

On to `CCCCc1nc2ccccc2c(=O)n1NC(=O)c1c(O)c2cccc3c2n(c1=O)CC3`, for which the inhibition is -2.29% (inactive).

Consider `Cc1ccccc1C(=O)Nc1cccc(-c2nnc(SCC(=O)O)n2C)c1`, for which the inhibition was 0.46% (inactive).

With `CN(Cc1ccccc1)C(=O)CCNC(=O)Cn1cnc2ccccc2c1=O`, the inhibition was -3.16% (inactive).

For the compound `Cc1ccc(-c2nn(-c3ccccc3)cc2CN(Cc2ccccc2)C(=O)CCC(=O)O)o1`, the inhibition is -3.71% (inactive).

For the compound `c1ccc(CCC2=NCCn3cccc32)cc1`, the inhibition is 4.22% (inactive).

Regarding `CC(C)OC(=O)c1sc2nc3c(cc2c1N)C(=O)CCC3`, the inhibition is 1.67% (inactive).

Take `O=C(CN(CC1CCCO1)C(=O)CNS(=O)(=O)c1ccccc1)NCc1ccccc1` (stereo not drawn): the inhibition is 6.19% (inactive).

Turning to `O=C(COC(=O)C12CC3CC(CC(C3)C1)C2)NCc1ccco1`, the inhibition was -3.05% (inactive).

In the case of `Cc1cc2cc(CN(Cc3cccs3)Cc3nnnn3CC3CCCO3)c(=O)[nH]c2cc1C` (stereo not drawn), the inhibition is 4.13% (inactive).

`Cn1nnnc1SCC(=O)N1CCN(C(c2ccccc2)c2ccccc2)CC1`: the inhibition is 8.32% (inactive).

On to `O=C(COc1ccc(Cl)cc1)Nc1ccccc1CO`, for which the inhibition is -0.12% (inactive).

Consider `Cn1c(CNc2nc(-c3ccccc3)cs2)nnc1SCC(=O)c1ccccc1`, for which the inhibition was -1.17% (inactive).

Regarding `Cc1cc(NC(=O)CSc2nnc(-c3ccc(Cl)s3)o2)no1`, the inhibition was 1.24% (inactive).

Turning to `COc1ncnc2c1N=C1CC(C)(C)CC(N)=C1S2`, the inhibition was -1.8% (inactive).

For `COc1ccc(CCNC(=O)CSc2nnc(CNC(=O)c3cccs3)o2)cc1OC`, the inhibition was 1.4% (inactive).

In the case of `COc1cccc(-c2nnc(NC(=O)c3ccc(S(=O)(=O)N(CC(C)C)CC(C)C)cc3)o2)c1`, the inhibition was 3.9% (inactive).

Regarding `COC(=O)c1ccccc1NC(=O)CN(Cc1ccccc1)S(C)(=O)=O`, the inhibition was -3.25% (inactive).

For the compound `CCOc1cccc(-c2nn3c(-c4ccccn4)nnc3s2)c1`, the inhibition was 0.42% (inactive).

With `CC(C)OC(=O)c1cc(NC(=O)C2C3CCC(O3)C2C(=O)O)cc(C(=O)OC(C)C)c1` (stereo not drawn), the inhibition is 2.7% (inactive).

On to `Cc1ccc(F)cc1NC(=O)Cc1nn(C)c(=O)c2ccccc12`, for which the inhibition is 2.55% (inactive).

On to `CC(=O)C1=C(O)C(=O)N(c2ccc(S(N)(=O)=O)cc2)C1c1ccccc1F` (stereo not drawn), for which the inhibition is -1.52% (inactive).

As for `C=CCNc1nc(C)nc(OC)n1`, the inhibition was 3.19% (inactive).

Regarding `COC(=O)CCNc1ccc2c(c1)OCCO2`, the inhibition is -7.3% (inactive).

Regarding `Cc1cc(C)c(S(=O)(=O)NCCCN2CCOCC2)cc1Br`, the inhibition was 1.5% (inactive).

For the compound `O=C(CN1CCOc2ccccc21)N1CCC(Cc2ccccc2)CC1`, the inhibition was 0.85% (inactive).

On to `Cc1ccc(Nc2nc(CSc3nnnn3-c3ccccc3)cc(=O)[nH]2)cc1`, for which the inhibition is 1.57% (inactive).

Regarding `NC(=O)CSc1c[nH]c2ccccc12`, the inhibition is 0.81% (inactive).

With `Cc1nonc1NC(=O)c1ccccc1Br`, the inhibition was -1.31% (inactive).

On to `CCOC(=O)c1ccc(Nc2cc(C)nc3nc(C)nn23)cc1`, for which the inhibition was -3.59% (inactive).

As for `CCC(=O)c1ccc(OCC(O)CN2CC(C)OC(C)C2)cc1` (stereo not drawn), the inhibition is 1.68% (inactive).

For `CCOc1cc(C(=O)Nc2ncccn2)cc(OCC)c1OCC`, the inhibition is -3.7% (inactive).

On to `COc1ccc(C(=O)Nc2ccc3c(c2)OCO3)cc1OC`, for which the inhibition is 1.65% (inactive).

For `c1ccc(-n2ncc3c2ncn2c(CSc4nc5ccccc5s4)nnc32)cc1`, the inhibition was -2% (inactive).

Turning to `Cc1cccc(-c2noc(-c3ccc(F)cc3)n2)c1`, the inhibition was 3.17% (inactive).

Turning to `CN1CCN(c2nc3c(c(=O)[nH]c(=O)n3C)n2Cc2cccc3ccccc23)CC1`, the inhibition was 5.25% (inactive).

As to `Cc1ccc2nc(NC(=O)C3CCN(S(=O)(=O)c4ccc5c(c4)oc(=O)n5C)CC3)sc2c1`, the inhibition was 4.26% (inactive).

As for `CN(CCC#N)c1ncnc2scc(-c3ccccc3)c12`, the inhibition is -3.88% (inactive).

As to `COc1ccc(CCNC(=O)C2CCCN(Cc3nc(-c4cccc(Cl)c4)oc3C)C2)cc1OC` (stereo not drawn), the inhibition is 3.18% (inactive).

`Cc1ccc(-n2c(N)c(C(=O)N3CCOCC3)sc2=S)c(C)c1`: the inhibition was -2.06% (inactive).

As to `COCCn1c(SCC(=O)Nc2cc(Cl)ccc2OC)nc2c(c1=O)SC(C)C2` (stereo not drawn), the inhibition is -1.89% (inactive).

`O=CN1CCN(C2CC(=O)N(c3ccc4c(c3)OCO4)C2=O)CC1` (stereo not drawn): the inhibition is -5.45% (inactive).

As to `Nc1nonc1-c1nc2ccccc2n1Cc1ccc(F)cc1`, the inhibition is 73.1% (active).

For `Cc1ccc(C(=O)Nc2ccc3c(c2)OCO3)cc1S(=O)(=O)N1CCCCC1`, the inhibition is 49.6% (active).

As for `Cc1cccc(N2C(=O)SC(N(CC(=O)O)c3cccc(C)c3)C2=O)c1` (stereo not drawn), the inhibition was 8.43% (inactive).

Regarding `COCCN(C(=O)CCC(=O)Nc1ccccn1)C(C(=O)NCCC(C)C)c1ccc(OC)cc1` (stereo not drawn), the inhibition was -1.72% (inactive).

Take `O=C(CCCn1c(=O)oc2ccccc21)Nc1cccnc1`: the inhibition is -0.71% (inactive).

Regarding `C=CCn1c(COc2cccc3cccnc23)nnc1SCC(=O)OC`, the inhibition was 6.46% (inactive).

The record behind these values is PubChem BioAssay AID453 (PCMD, 2006).
